From PubChem BioAssay AID1159580 (chemical genetic matrix, 2015)
The whole screen tested about 5,500 compounds, of which about 2,000 (36%) were called active. About 18% were inconclusive and are not listed. No stated cut-off is given here; in the data, active means normalized growth mostly below about 0.91 (no sharp cut-off); inconclusive means no clear call, values can overlap the other calls; inactive means mostly above about 0.92. This is one part of the list.

Assay: chemical genetic growth profiling, strain panel (AID 1159580);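 further: tested at 20 µM; growth read once vehicle control cultures reached saturation at 30 °C; 1 = growth at the plate median or of vehicle wells; lower values mean less growth of the strain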
Conditions: growth OD
[1] = S. cerevisiae deletion strains, locus YDL101C, strain DUN1, hits give low values
[2] = S. cerevisiae deletion strains, locus YHR030C, strain SLT2, hits give low values
[3] = S. cerevisiae deletion strains, locus YAL013W, strain DEP1, hits give low values
[4] = S. cerevisiae deletion strains, locus YBR229C, strain ROT2, hits give low values
[5] = S. cerevisiae deletion strains, locus YDR150W, strain NUM1, hits give low values
[6] = S. cerevisiae deletion strains, locus YEL061C, strain CIN8, hits give low values
[7] = S. cerevisiae deletion strains, locus YGR078C, strain PAC10, hits give low values
[8] = S. cerevisiae deletion strains, locus YHR087W, strain rtc3, hits give low values
[9] = S. cerevisiae deletion strains, locus YJL187C, strain SWE1, hits give low values
[10] = S. cerevisiae deletion strains, locus YJR043C, strain POL32, hits give low values
[11] = S. cerevisiae deletion strains, locus YJR075W, strain HOC1, hits give low values
[12] = S. cerevisiae deletion strains, locus YKL190W, strain CNB1, hits give low values
[13] = S. cerevisiae deletion strains, locus YLR039C, strain RIC1, hits give low values
[14] = S. cerevisiae deletion strains, locus YLR058C, strain SHM2 (second series), hits give low values
[15] = S. cerevisiae deletion strains, locus YLR085C, strain ARP6, hits give low values
[16] = S. cerevisiae deletion strains, locus YLR262C, strain YPT6, hits give low values
[17] = S. cerevisiae deletion strains, locus YML094W, strain GIM5, hits give low values
[18] = S. cerevisiae deletion strains, locus YMR219W, strain ESC1, hits give low values
[19] = S. cerevisiae deletion strains, locus YMR263W, strain SAP30, hits give low values
[20] = S. cerevisiae deletion strains, locus YMR307W, strain GAS1, hits give low values
[21] = S. cerevisiae deletion strains, locus YNL153C, strain GIM3, hits give low values
[22] = S. cerevisiae deletion strains, locus YNL298W, strain CLA4 (second series), hits give low values
[23] = S. cerevisiae deletion strains, locus YNL322C, strain KRE1, hits give low values
[24] = S. cerevisiae deletion strains, locus YNR030W, strain Alg12, hits give low values
[25] = S. cerevisiae deletion strains, locus YPL055C, strain LGE1, hits give low values
[26] = S. cerevisiae deletion strains, locus YPL241C, strain CIN2, hits give low values
[27] = S. cerevisiae deletion strains, locus YPR135W, strain CTF4, hits give low values
[28] = S. cerevisiae deletion strains, locus YCL061C, strain MRC1, hits give low values
[29] = S. cerevisiae deletion strains, locus YDL134C, strain PPH21, hits give low values

Measured: normalized growth

FC(F)(F)c1cc(NC(=S)SCCSC(=S)Nc2cc(C(F)(F)F)cc(C(F)(F)F)c2)cc(C(F)(F)F)c1
inactive: S. cerevisiae deletion strains, locus YAR019C, strain CDC15, hits give low values 0.993 | S. cerevisiae deletion strains, locus YBL105C, strain PKC1, hits give low values 0.989 | S. cerevisiae deletion strains, locus YBR135W, strain CKS1, hits give low values 1 | S. cerevisiae deletion strains, locus YBR136W, strain MEC1, hits give low values 0.986 | S. cerevisiae deletion strains, locus YBR160W, strain CDC28, hits give low values 0.997 | S. cerevisiae deletion strains, locus YDL017W, strain CDC7, hits give low values 0.991 | S. cerevisiae deletion strains, locus YDL028C, strain MPS1, hits give low values 0.991 | [1] 1 | S. cerevisiae deletion strains, locus YDL108W, strain KIN28, hits give low values 0.99 | S. cerevisiae deletion strains, locus YDL132W, strain cdc53, hits give low values 0.988 | S. cerevisiae deletion strains, locus YDL214C, strain PRR2, hits give low values 0.889 | S. cerevisiae deletion strains, locus YDR052C, strain DBF4, hits give low values 1 | S. cerevisiae deletion strains, locus YDR054C, strain cdc34, hits give low values 0.994 | S. cerevisiae deletion strains, locus YDR226W, strain ADK1, hits give low values 0.994 | S. cerevisiae deletion strains, locus YDR477W, strain SNF1, hits give low values 0.951 | S. cerevisiae deletion strains, locus YER123W, strain YCK3, hits give low values 0.949 | S. cerevisiae deletion strains, locus YER133W, strain GLC7, hits give low values 0.911 | S. cerevisiae deletion strains, locus YFL009W, strain cdc4, hits give low values 1 | S. cerevisiae deletion strains, locus YFL029C, strain CAK1, hits give low values 0.994 | S. cerevisiae deletion strains, locus YFR003C, strain YPI1, hits give low values 0.993 | S. cerevisiae deletion strains, locus YFR019W, strain FAB1, hits give low values 1.01 | S. cerevisiae deletion strains, locus YFR028C, strain CDC14, hits give low values 0.993 | S. cerevisiae deletion strains, locus YGR040W, strain KSS1, hits give low values 0.951 | S. cerevisiae deletion strains, locus YGR052W, strain FMP48, hits give low values 1.04 | S. cerevisiae deletion strains, locus YGR092W, strain DBF2, hits give low values 0.993 | [2] 0.984 | S. cerevisiae deletion strains, locus YHR079C, strain IRE1, hits give low values 1.04 | S. cerevisiae deletion strains, locus YHR082C, strain KSP1, hits give low values 1.03 | S. cerevisiae deletion strains, locus YHR205W, strain SCH9, hits give low values 0.983 | S. cerevisiae deletion strains, locus YIL147C, strain SLN1, hits give low values 0.97 | S. cerevisiae deletion strains, locus YJL095W, strain BCK1, hits give low values 1.08 | S. cerevisiae deletion strains, locus YJL128C, strain PBS2, hits give low values 0.954 | S. cerevisiae deletion strains, locus YJL157C, strain FAR1, hits give low values 0.884 | S. cerevisiae deletion strains, locus YJR016C, strain ILV3, hits give low values 0.995 | S. cerevisiae deletion strains, locus YJR066W, strain TOR1 (second series), hits give low values 0.94 | S. cerevisiae deletion strains, locus YJR066W, strain TOR1, hits give low values 1.09 | S. cerevisiae deletion strains, locus YKL048C, strain ELM1, hits give low values 0.971 | S. cerevisiae deletion strains, locus YKL067W, strain YNK1, hits give low values 0.862 | S. cerevisiae deletion strains, locus YKL101W, strain HSL1, hits give low values 0.968 | S. cerevisiae deletion strains, locus YKL193C, strain SDS22, hits give low values 0.992 | S. cerevisiae deletion strains, locus YKL203C, strain TOR2, hits give low values 1.06 | S. cerevisiae deletion strains, locus YLR113W, strain HOG1, hits give low values 0.869 | S. cerevisiae deletion strains, locus YLR133W, strain CKI1, hits give low values 0.972 | S. cerevisiae deletion strains, locus YLR403W, strain SFP1, hits give low values 0.982 | S. cerevisiae deletion strains, locus YML070W, strain DAK1, hits give low values 0.908 | S. cerevisiae deletion strains, locus YMR001C, strain CDC5, hits give low values 0.997 | S. cerevisiae deletion strains, locus YMR205C, strain PFK2 (second series), hits give low values 0.988 | S. cerevisiae deletion strains, locus YMR277W, strain FCP1, hits give low values 0.986 | S. cerevisiae deletion strains, locus YNL006W, strain LST8, hits give low values 0.996 | S. cerevisiae deletion strains, locus YNL020C, strain ARK1, hits give low values 0.973 | S. cerevisiae deletion strains, locus YNL161W, strain CBK1, hits give low values 0.998 | S. cerevisiae deletion strains, locus YNL183C, strain NPR1, hits give low values 1.03 | S. cerevisiae deletion strains, locus YNL207W, strain RIO2, hits give low values 0.987 | S. cerevisiae deletion strains, locus YNL222W, strain SSU72, hits give low values 0.989 | S. cerevisiae deletion strains, locus YNL307C, strain MCK1 (second series), hits give low values 0.984 | S. cerevisiae deletion strains, locus YOL078W, strain AVO1, hits give low values 0.992 | S. cerevisiae deletion strains, locus YOL136C, strain PFK27, hits give low values 0.933 | S. cerevisiae deletion strains, locus YOR061W, strain CKA2, hits give low values 0.994 | S. cerevisiae deletion strains, locus YOR119C, strain RIO1, hits give low values 1.02 | S. cerevisiae deletion strains, locus YOR231W, strain MKK1, hits give low values 1.03 | S. cerevisiae deletion strains, locus YOR329C, strain SCD5, hits give low values 0.996 | S. cerevisiae deletion strains, locus YPL031C, strain PHO85, hits give low values 0.963 | S. cerevisiae deletion strains, locus YPL153C, strain RAD53, hits give low values 0.946 | S. cerevisiae deletion strains, locus YPL204W, strain HRR25, hits give low values 0.932 | S. cerevisiae deletion strains, locus YPL209C, strain IPL1, hits give low values 0.992 | S. cerevisiae deletion strains, locus YPL256C, strain CLN2, hits give low values 0.926 | S. cerevisiae deletion strains, locus YPR025C, strain CCL1, hits give low values 0.999 | S. cerevisiae deletion strains, locus YPR106W, strain ISR1, hits give low values 0.998 | S. cerevisiae deletion strains, locus YPR111W, strain DBF20, hits give low values 0.988 | S. cerevisiae deletion strains, strain NNK1, hits give low values 0.986 | S. cerevisiae deletion strains, strain TSCII, hits give low values 0.993

CCc1cccc(C)c1NC(=O)CC(C)(C)CC(=O)O
inactive: [3] 0.988 | [4] 0.994 | [1] 1.02 | [5] 0.981 | [6] 0.992 | [7] 0.99 | S. cerevisiae deletion strains, locus YGR229C, strain SMI1, hits give low values 0.992 | [2] 0.989 | [8] 1.01 | [9] 0.996 | [10] 0.995 | [11] 1.01 | [12] 0.987 | [13] 1.03 | [14] 0.996 | [15] 0.966 | [16] 1.02 | [17] 1.06 | [18] 0.996 | [19] 0.967 | [20] 0.983 | [21] 1.01 | [22] 1.01 | [23] 0.992 | [24] 1 | [25] 1.02 | [26] 1.01 | [27] 1.06

O=C(CN1CCOCC1)Nc1cc(C(F)(F)F)cc(C(F)(F)F)c1
inactive: [3] 0.999 | [4] 1.01 | [28] 1.01 | [1] 1 | [29] 0.995 | [5] 1 | [6] 1.01 | [7] 1.01 | [2] 1.02 | [8] 0.995 | [10] 0.974 | [11] 0.986 | [13] 1.06 | [14] 1 | [15] 0.988 | [16] 1.05 | [17] 0.996 | [18] 1.01 | [19] 0.986 | [20] 1.01 | S. cerevisiae deletion strains, locus YNL128W, strain TEP1, hits give low values 0.993 | [21] 0.99 | [22] 0.992 | [23] 1 | [24] 0.994 | [25] 0.972 | [26] 1.07 | [27] 1.02 | S. cerevisiae strains, strain wild type, hits give low values 0.999

CCN1CN=C(SCc2ccc(Br)cc2)NC1
inactive: [3] 1.01 | [4] 1.01 | [28] 1.02 | [1] 0.998 | [29] 1.01 | [5] 0.995 | [6] 1.01 | [7] 0.998 | [2] 0.902 | [8] 0.999 | [9] 1.01 | [10] 0.988 | [11] 0.98 | [12] 1.02 | [13] 0.982 | [14] 1.02 | [15] 1.02 | [16] 0.953 | [17] 0.996 | [18] 0.999 | [19] 1.01 | [20] 1.17 | [21] 0.986 | [22] 0.984 | [23] 1.01 | [24] 0.999 | [25] 1.06 | [26] 0.995 | [27] 0.98
